# PubChem BioAssay (Tox21)
# Unmarked numbers belong to inactive results. Inconclusive results are not listed. Where a call stands in place of a potency, no number is given. Active and inactive are the calls of the source. Unless noted, the call rests on the fitted dose curve; in most records, active means well fitted curve in the direction sought with a large enough effect in the repeat runs; inconclusive means weak or mixed curves; inactive means no such curve, though single readings can be large; an effect the other way counts as inactive or inconclusive.
# Legend:
# [1] = A CellTox Green Cytotoxicity Assay to monitor cytotoxicity in HepG2 cells - 8 hour (AID 1224890); further: nearly all actives have a fitted effect of over 45% in size
# Procedure, shortened: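 Measurements at 0, 8, 16, 24, 32 and 40 h of treatment captured CellTox Green fluorescence in HepG2 cells that had been co-plated with reagent and preincubated 5 h at 37 C/5% CO2.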
# [2] = qHTS assay to identify small molecule antagonists of the estrogen receptor alpha (ER-alpha) signaling pathway using the BG1 cell line in the presence of 0.1 nM 17-beta-estradiol - cell viability counter screen (AID 1259241); further: nearly all actives have a fitted effect of over 40% in size
# Procedure, shortened: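 VM7Luc4E2, 4,000 cells/well, phenol red-free medium + 10% charcoal-stripped FBS; 24 hr plating; cpd + 0.1 nM E2 final, 22 hr 37C/5% CO2; CellTiter-Fluor 30 min, fluorescence.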
# [3] = qHTS assay to identify small molecule antagonists of the androgen receptor (AR) signaling pathway using the MDA cell line in the presence of 0.5 nM R1881 - cell viability counter screen (AID 1259242); further: nearly all actives have a fitted effect of over 45% in size
# Procedure, shortened: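 Concentration-response screen of compounds for toxicity in MDA-kb2 reporter cells: 16 hr at 37C with 0.5 nM R1881, endpoint live-cell protease fluorescence measured in the reporter wells.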
# [4] = target: Estrogen receptor (Homo sapiens) (UniProt P03372); test: qHTS assay to identify small molecule antagonists of the estrogen receptor alpha (ER-alpha) signaling pathway using the BG1 cell line in the presence of 0.1 nM 17-beta-estradiol (AID 1259244); further: nearly all actives have a fitted effect of over 50% in size
# Chain of Estrogen receptor (Homo sapiens) (P03372 whole entry, looked up): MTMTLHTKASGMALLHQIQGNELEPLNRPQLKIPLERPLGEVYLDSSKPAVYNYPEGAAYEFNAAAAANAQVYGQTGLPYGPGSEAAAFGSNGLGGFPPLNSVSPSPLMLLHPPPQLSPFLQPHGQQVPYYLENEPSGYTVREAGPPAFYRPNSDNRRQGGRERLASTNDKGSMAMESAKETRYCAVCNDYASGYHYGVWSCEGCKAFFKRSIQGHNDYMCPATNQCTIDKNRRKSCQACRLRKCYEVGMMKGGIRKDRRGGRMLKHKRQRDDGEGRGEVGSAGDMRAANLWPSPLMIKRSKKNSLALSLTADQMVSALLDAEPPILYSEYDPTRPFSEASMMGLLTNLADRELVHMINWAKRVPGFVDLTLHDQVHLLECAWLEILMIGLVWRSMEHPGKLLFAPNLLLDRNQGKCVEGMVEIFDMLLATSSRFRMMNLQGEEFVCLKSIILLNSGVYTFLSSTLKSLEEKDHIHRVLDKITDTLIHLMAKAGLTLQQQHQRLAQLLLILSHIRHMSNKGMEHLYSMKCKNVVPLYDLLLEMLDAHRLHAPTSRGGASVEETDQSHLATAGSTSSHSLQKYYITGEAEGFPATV
# Procedure, shortened: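 Compounds were tested against 0.1 nM (final) 17beta-estradiol in VM7Luc4E2 cells, which express full-length ER-alpha and an ERE-luciferase reporter; luminescence was recorded following 22 h exposure.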
# [5] = qHTS assay to identify small molecule HDAC inhibitors (AID 1259364); further: potency means the concentration at half of the fitted maximal effect;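 further: wild-type HCT-116 cells with endogenous class I/II HDAC activity; nearly all actives have a fitted effect of over 45% in size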; on activity change, negative = inhibition: top concentration of the series differs between compounds
# Procedure, shortened: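 Screening used wild-type human colon HCT-116 cells incubated overnight, dosed with compounds for 2 hours, and assayed with a homogeneous luminogenic HDAC I/II reagent for 30 minutes at room temperature.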
# [6] = qHTS assay to identify small molecule HDAC inhibitors - cell viability counter screen (AID 1259365); further: series mostly up to about 92 µM; nearly all actives have a fitted effect of over 50% in size
# Procedure, shortened: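 Luminescence from CellTiter-Glo, developed 30min at room temperature, reports viability of wild-type HCT-116 cells treated 2hr with compounds at 37 C and 5% CO2 after overnight plating.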
# [7] = qHTS assay to identify small molecule agonists of the sonic hedgehog signaling (Shh) pathway - cell viability counter screen (AID 1259366); further: nearly all actives have a fitted effect of over 50% in size
# Procedure, shortened: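 Cytotoxicity counter screen run in the same wells as the Shh reporter assay. NIH/3T3 cells carrying a Gli1 response element–driven luciferase were treated with DMSO-dissolved compounds for 24hr, and live-cell protease activity was measured with CellTiter-Fluor.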
# [8] = qHTS assay to identify small molecule antagonists of the sonic hedgehog signaling (Shh) pathway - cell viability counter screen (AID 1259367); further: nearly all actives have a fitted effect of over 55% in size
# Procedure, shortened: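 Tox21 library chemicals were tested on a Gli1-Luc NIH/3T3 clone (2,000 cells/well) stimulated by conditioned medium; viability was quantified as fluorescence from CellTiter-Fluor reagent added at 23 hr.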
# [9] = qHTS assay to identify small molecule agonists of the sonic hedgehog signaling (Shh) pathway (AID 1259368; calls by dose curve;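 further: NIH/3T3-derived 3T3Gli1-Luc cells carrying a stable Gli1-driven firefly luciferase reporter; series mostly up to about 92 µM; nearly all actives have a fitted effect of over 15% in size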)
# Procedure, shortened: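 Hedgehog pathway agonism scored by increased firefly luciferase luminescence in 3T3Gli1-Luc cells treated 24 hr at 37 C; detection used a 30 min room-temperature reagent incubation.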
# [10] = qHTS assay to identify small molecule antagonists of the sonic hedgehog signaling (Shh) pathway (AID 1259369; calls by dose curve; further: nearly all actives have a fitted effect of over 45% in size)
# Procedure, shortened: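 NIH/3T3 stable Gli1-Luc clone, 2,000 cells/well, 4hr settle; cpd + conditioned medium 24hr; Luc reagent 30min RT; luminescence.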
# [11] = target: Estrogen receptor beta (Homo sapiens) (UniProt Q92731); test: qHTS assay to identify small molecule agonists of the estrogen receptor beta (ER-beta) signaling pathway (AID 1259377; active means well fitted activation curve with a large enough effect in the signal ratio in the repeat runs, not every such curve was filed as active; the % refers to the signal ratio)
# Chain of Estrogen receptor beta (Homo sapiens) (Q92731 whole entry, looked up): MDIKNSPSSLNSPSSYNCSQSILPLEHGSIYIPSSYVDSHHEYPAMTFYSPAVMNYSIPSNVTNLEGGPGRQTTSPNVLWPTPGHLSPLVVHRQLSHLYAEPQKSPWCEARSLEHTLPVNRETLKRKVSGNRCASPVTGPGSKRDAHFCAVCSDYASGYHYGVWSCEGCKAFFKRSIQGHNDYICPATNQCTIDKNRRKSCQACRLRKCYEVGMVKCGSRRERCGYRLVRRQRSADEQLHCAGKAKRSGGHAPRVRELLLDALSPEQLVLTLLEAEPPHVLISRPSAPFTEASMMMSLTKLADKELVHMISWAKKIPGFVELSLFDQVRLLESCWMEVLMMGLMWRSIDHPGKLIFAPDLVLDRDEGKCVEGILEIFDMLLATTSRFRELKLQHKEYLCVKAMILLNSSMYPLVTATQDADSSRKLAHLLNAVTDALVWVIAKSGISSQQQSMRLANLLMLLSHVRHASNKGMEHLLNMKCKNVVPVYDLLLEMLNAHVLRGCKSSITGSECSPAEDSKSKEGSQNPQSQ
# Procedure, shortened: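 HEK293T ER-beta-UAS-bla; 2% charcoal-stripped FBS; cells pre-incubated 6 hr, compound 16 hr, 37C/5% CO2; LiveBLAzer B/G FRET substrate 2 h RT; fluorescence intensity read.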
# [12] = target: Estrogen receptor beta (Homo sapiens) (UniProt Q92731); test: qHTS assay to identify small molecule antagonists of the estrogen receptor beta (ER-beta) signaling pathway (AID 1259378; active means well fitted inhibition curve with a large enough effect in the signal ratio in the repeat runs, not every such curve was filed as active; the % refers to the signal ratio)
# Procedure, shortened: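 ER-beta-UAS-bla HEK293T cells in 2% charcoal-stripped FBS medium treated with compound plus 1nM final 17-beta-estradiol for 16 hr at 37C. Beta-lactamase reporter read by FRET substrate fluorescence after 2 hours at room temperature.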
# [13] = qHTS assay to identify small molecule agonists of the androgen receptor (AR) signaling pathway in the presence of an antagonist - cell viability counter screen (AID 1259379);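 further: MDA-kb2 human breast cancer cells carrying an MMTV luciferase reporter; series mostly up to about 92 µM; nearly all actives have a fitted effect of over 25% in size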
# Procedure, shortened: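 MDA-kb2 viability measured by CellTiter-Fluor fluorescence in the same wells as the luciferase signal; nilutamide 3.0uM final; 15-point compound titration; 16 hr at 37C.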
# [14] = qHTS assay to identify small molecule agonists of the estrogen receptor beta (ER-beta) signaling pathway - cell viability counter screen (AID 1259380); further: nearly all actives have a fitted effect of over 30% in size
# Procedure, shortened: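 Measured: luminescence from CellTiter-Glo after 30 min at room temperature, added to wells already read for the LiveBLAzer FRET reporter (2 hr substrate); ER-beta-UAS-bla HEK293T cells had 16 hr compound treatment at 37C, 5% CO2.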
# [15] = qHTS assay to identify small molecule antagonists of the estrogen receptor beta (ER-beta) signaling pathway - cell viability counter screen (AID 1259382); further: series mostly up to about 92 µM; nearly all actives have a fitted effect of over 55% in size
# Procedure, shortened: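 Readout: luminescence, CellTiter-Glo, same wells as bla assay. System: ER-beta-UAS-bla GripTite HEK293T, 2% charcoal-stripped FBS. Exposure: compounds plus 1nM 17-beta-estradiol, 16 hr, 37C.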
# [16] = target: Estrogen receptor (Homo sapiens) (UniProt P03372); test: qHTS assay to identify small molecule agonists of the estrogen receptor alpha (ER-alpha) signaling pathway in the presence of an antagonist (AID 1259383; calls by dose curve; further: top concentration of the series differs between compounds; nearly all actives have a fitted effect of over 15% in size)
# Procedure, shortened: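 Quantitative HTS confirmation: compounds titrated at 15 concentrations onto estrogen-deprived VM7Luc4E2 cells carrying a four-ERE luciferase construct, with ICI-182,780 present at 10.0nM final. Signal is luminescence after 22hr exposure.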
# [17] = qHTS assay to identify small molecule agonists or antagonists of the thyroid stimulating hormone receptor (TSHR) signaling pathway - wild type cell line counter screen (AID 1259384; calls by dose curve)
# Procedure, shortened: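 Wild-type Hek293 cells, 800/well, 18 h at 37C, then compound with Ro20-1724 for 30 min RT. cAMP by HTRF (cAMP-d2/anti-cAMP cryptate), 1 h RT, fluorescence read. 15 concentrations, triplicates.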
# [18] = target: Androgen receptor (Homo sapiens) (UniProt P10275); test: qHTS assay to identify small molecule antagonists of the androgen receptor (AR) signaling pathway using the MDA cell line in the presence of 0.5 nM R1881 (AID 1259243); further: nearly all actives have a fitted effect of over 50% in size
# Chain of Androgen receptor (Homo sapiens) (P10275 whole entry, looked up): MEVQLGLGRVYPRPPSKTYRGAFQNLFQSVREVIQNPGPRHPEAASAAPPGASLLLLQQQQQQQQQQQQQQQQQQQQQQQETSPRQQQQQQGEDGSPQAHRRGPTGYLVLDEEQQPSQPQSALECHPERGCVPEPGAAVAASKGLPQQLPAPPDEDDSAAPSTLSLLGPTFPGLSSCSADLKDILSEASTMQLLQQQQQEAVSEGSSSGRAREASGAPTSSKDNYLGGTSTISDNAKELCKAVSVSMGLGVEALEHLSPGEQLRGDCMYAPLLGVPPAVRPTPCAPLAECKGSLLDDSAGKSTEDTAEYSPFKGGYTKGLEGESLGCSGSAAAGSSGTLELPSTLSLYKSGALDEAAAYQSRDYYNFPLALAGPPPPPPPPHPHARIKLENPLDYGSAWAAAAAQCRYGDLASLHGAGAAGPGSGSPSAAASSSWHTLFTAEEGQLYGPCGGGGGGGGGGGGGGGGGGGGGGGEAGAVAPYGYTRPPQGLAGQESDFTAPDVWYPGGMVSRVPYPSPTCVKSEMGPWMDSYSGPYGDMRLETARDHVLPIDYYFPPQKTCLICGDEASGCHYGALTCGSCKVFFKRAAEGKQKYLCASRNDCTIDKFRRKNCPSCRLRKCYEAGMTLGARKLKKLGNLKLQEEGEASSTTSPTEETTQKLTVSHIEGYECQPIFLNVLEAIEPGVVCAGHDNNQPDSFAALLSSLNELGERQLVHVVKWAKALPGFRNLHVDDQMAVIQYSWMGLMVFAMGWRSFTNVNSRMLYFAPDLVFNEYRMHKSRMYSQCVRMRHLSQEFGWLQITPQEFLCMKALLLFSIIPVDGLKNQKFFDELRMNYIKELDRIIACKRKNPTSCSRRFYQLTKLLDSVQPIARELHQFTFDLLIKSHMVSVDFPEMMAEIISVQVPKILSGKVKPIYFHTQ
# Procedure, shortened: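 With R1881 held at 0.5 nM (final), compound effects on MMTV-luciferase expression in MDA-kb2 cells were scored by luminescence after a 16 hr, 37C incubation.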
# [19] = target: Androgen receptor (Homo sapiens) (UniProt P10275); test: qHTS assay to identify small molecule agonists of the androgen receptor (AR) signaling pathway in the presence of an antagonist (AID 1259381; calls by dose curve; further: nearly all actives have a fitted effect of over 15% in size)
# Procedure, shortened: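 Luminescent ONE-Glo read, 30min at room temperature, follows 16hr compound exposure (15 concentrations) of MDA-kb2 cells at 37C, 0% CO2, with nilutamide added at 3.0uM final.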
# [20] = qHTS assay to identify small molecule phospholipidosis (PLD) inducers (AID 1259344; active means well fitted curve in the direction sought with a large enough effect; an effect the other way counts as inactive or inconclusive)
# Procedure, shortened: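 Image-based: LipidTOX Red pit count/intensity per well and per cell; HepG2, 24 h compound at 37 C, PFA fixation, Hoechst counterstain.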
structure (smiles),measurement,setting,value
C/C(C=O)=C\c1ccccc1,Potency,[1],inactive
same,Potency,[2],inactive
same,Potency,[3],inactive
same,Potency,[4],inactive
same,Potency,[5],30 µM (active)
same,Potency,[6],inactive
same,Potency,[7],inactive
same,Potency,[8],inactive
same,Potency,[9],inactive
same,Potency,[10],inactive
same,Potency,[11],inactive
same,Potency,[12],inactive
same,Potency,[13],inactive
same,Potency,[14],inactive
same,Potency,[15],inactive
same,Potency,[16],inactive
same,Potency,[17],inactive
C1=CCC2CC=CC2C1 (centres undefined),Potency,[1],inactive
same,Potency,[2],inactive
same,Potency,[3],inactive
same,Potency,[18],inactive
same,Potency,[5],inactive
same,Potency,[6],inactive
same,Potency,[7],inactive
same,Potency,[8],inactive
same,Potency,[9],inactive
same,Potency,[11],inactive
same,Potency,[12],inactive
same,Potency,[13],inactive
same,Potency,[14],inactive
same,Potency,[19],inactive
same,Potency,[15],inactive
same,Potency,[17],inactive
C=C(C)C(=O)OCCC(F)(F)C(F)(F)C(F)(F)C(F)(F)C(F)(F)C(F)(F)F,Potency,[1],inactive
same,Potency,[2],inactive
same,Potency,[3],inactive
same,Potency,[4],inactive
same,Potency,[5],inactive
same,Potency,[6],inactive
same,Potency,[7],inactive
same,Potency,[8],inactive
same,Potency,[9],inactive
same,Potency,[10],inactive
same,Potency,[11],inactive
same,Potency,[12],inactive
same,Potency,[13],inactive
same,Potency,[14],inactive
same,Potency,[15],inactive
same,Potency,[16],inactive
same,Potency,[17],inactive
CSCC[C@H](NC(=O)[C@H](Cc1c[nH]c2ccccc12)NC(=O)CCNC(=O)OC(C)(C)C)C(=O)N[C@@H](CC(=O)O)C(=O)N[C@@H](Cc1ccccc1)C(N)=O,Potency,[1],inactive
same,Potency,[2],inactive
same,Potency,[3],inactive
same,Potency,[4],inactive
same,Potency,[20],inactive
same,Potency,[5],inactive
same,Potency,[6],inactive
same,Potency,[7],inactive
same,Potency,[8],inactive
same,Potency,[9],inactive
same,Potency,[10],inactive
same,Potency,[11],inactive
same,Potency,[12],inactive
same,Potency,[13],inactive
same,Potency,[14],inactive
same,Potency,[15],inactive
same,Potency,[16],inactive
same,Potency,[17],inactive
CC(C)(C)NCC(O)COc1cccc2c1C[C@H](O)[C@H](O)C2 (some centres undefined),Potency,[1],inactive
same,Potency,[2],inactive
same,Potency,[3],inactive
same,Potency,[4],inactive
same,Potency,[5],inactive
same,Potency,[6],inactive
same,Potency,[7],inactive
same,Potency,[8],inactive
same,Potency,[9],inactive
same,Potency,[10],inactive
same,Potency,[11],inactive
same,Potency,[12],inactive
same,Potency,[13],inactive
same,Potency,[14],inactive
same,Potency,[15],inactive
same,Potency,[16],inactive
same,Potency,[17],inactive
C[C@@H]1C[C@H]2[C@@H]3CCC4=CC(=O)C=C[C@]4(C)[C@@]3(F)[C@@H](O)C[C@]2(C)[C@@]1(O)C(=O)COP(=O)(O)O,Potency,[1],inactive
same,Potency,[2],inactive
same,Potency,[3],inactive
same,Potency,[4],inactive
same,Potency,[20],inactive
same,Potency,[5],inactive
same,Potency,[6],inactive
same,Potency,[7],inactive
same,Potency,[8],inactive
same,Potency,[9],inactive
same,Potency,[11],inactive
same,Potency,[12],inactive
same,Potency,[13],inactive
same,Potency,[14],inactive
same,Potency,[15],inactive
same,Potency,[16],inactive
same,Potency,[17],inactive
CCOC(=O)Oc1ccc(CCNC(=O)[C@H](CCSC)NC(C)=O)cc1OC(=O)OCC,Potency,[1],inactive
same,Potency,[2],inactive
same,Potency,[3],inactive
same,Potency,[18],inactive
same,Potency,[4],inactive
same,Potency,[5],inactive
same,Potency,[6],inactive
same,Potency,[7],inactive
same,Potency,[8],inactive
same,Potency,[9],inactive
same,Potency,[10],inactive
same,Potency,[13],inactive
same,Potency,[14],inactive
same,Potency,[19],inactive
same,Potency,[15],inactive
same,Potency,[16],inactive
same,Potency,[17],inactive
CCC(Cl)CC(Cl)C(Cl)C(Cl)C(Cl)C(C)Cl (centres undefined),cytotoxicity increase,[1],7.16% [at 15.8 µM]
same,"activity change, negative = cytotoxicity",[2],0.764% [at 19 µM]
same,"viability change, negative = cytotoxic",[3],0.388% [at 19 µM]
same,"activity, negative = inhibition",[18],72.1% [at 19 µM]
same,"activity change, negative = inhibition",[4],63.4% [at 19 µM]
same,"activity change, negative = cytotoxicity",[6],-3.08% [at 19 µM]
same,"viability change, negative = cytotoxic",[7],-0.751% [at 19 µM]
same,"viability change, negative = cytotoxic",[8],0.145% [at 19 µM]
same,"activity change, negative = inhibition",[10],58.5% [at 19 µM]
same,"activity change, negative = cytotoxicity",[13],2.03% [at 19 µM]
same,"activity change, negative = cytotoxicity",[14],-10.7% [at 19 µM]
same,activation,[19],4.69% [at 19 µM]
same,"activity change, negative = cytotoxicity",[15],-4.67% [at 19 µM]
same,activation,[16],11.4% [at 19 µM]
same,cAMP activity change,[17],"4.41% [at 18.9 µM, stronger effect = higher value]"
